# Assay outcomes (PubChem)
# An excerpt weighted towards active compounds, which were near 2.2% of everything screened.
# Autophagy HCS: alters autophagy in cells; calls only at 10 µM (by protocol); AID 463193; MEF GFP-LC3 puncta imaging; test concentration mostly 10 µM; hit rate 0.98% among 190,000;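 active = percentage of spot-positive cells more than 3 SD above its plate mean, without a fluorescence outlier flag or 80% toxicity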;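 also: spot-positive cell cutoff set from DMSO-treated cells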
# NCF1 inh: p47phox (human) inhibition; inhibition, % at 24.7 µM; p47phox/p22phox peptide binding, fluorescence polarization, 2 h; hit rate 0.53% among 220,000; P14598;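 active = inhibition above about 30%, limit read from the data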;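 also: 0% = p47phox with labelled peptide and 100% = labelled peptide alone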
# Target sequence (P14598 whole entry, looked up): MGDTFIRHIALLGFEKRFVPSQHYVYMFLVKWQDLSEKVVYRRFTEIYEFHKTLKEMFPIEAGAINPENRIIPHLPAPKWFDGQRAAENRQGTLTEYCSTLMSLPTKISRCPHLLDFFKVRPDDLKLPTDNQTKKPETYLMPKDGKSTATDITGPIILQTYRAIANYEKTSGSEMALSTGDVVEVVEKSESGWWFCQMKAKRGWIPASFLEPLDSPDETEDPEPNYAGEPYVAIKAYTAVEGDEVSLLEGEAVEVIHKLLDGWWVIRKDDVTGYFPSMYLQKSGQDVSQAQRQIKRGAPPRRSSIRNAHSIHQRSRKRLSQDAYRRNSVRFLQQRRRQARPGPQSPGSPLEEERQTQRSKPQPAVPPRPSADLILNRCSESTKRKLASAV
# Arbovirus anti: arbovirus infection inhibition; arbovirus infection cell-based antiviral screen; inhibition, % at 10 µM; hit rate 0.37% among 200,000; AID 1251; in the data active = inhibition above about 30%
# Insulin prom up: MIN6 insulin promoter up-regulation | z-score at 5 µM | hit rate 0.3% among 190,000 | MIN6 insulin promoter-GFP reporter, high-content imaging; active compounds read high;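 active = z-score above 3 at 5 µM with at least 500 cells counted in the well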
# Redox H2O2 prof: compounds producing H2O2 with reducing agent – biochemical, NIH compound library profiling, artefact control for MLSCN library redox annotation, primary screen. DTT-dependent redox cycling H2O2, phenol red/HRP absorbance; 100% = 100 µM peroxide control, 0% = buffer. activation, % at 10 µM. hit rate 0.03% among 200,000;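 active = activation of at least 50% relative to the plate's high and low controls in the primary single-dose screen; inactive = activation below 50%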;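 also: compound incubated with DTT at 0.8 mM final as the reducing agent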
# Efa HMGR inh: inhibitors of class II HMG-CoA reductase from Enterococcus faecalis. purified E. faecalis HMGR, NADPH absorbance 340 nm kinetic. inhibition, % at 10 µM. hit rate 0.41% among 190,000;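 active = inhibition above a set limit, the median over all tested compounds plus 3 SD, cut at about 9.5% in these data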;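 also: enzyme runs in reverse so mevalonate oxidation gives rising NADPH absorbance; 0% = complete reaction with DMSO and 100% = background rate lacking mevalonate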
# Active calls of the source: *; i = inactive; ? = inconclusive; . = no result shown; + = active, no number.
SMILES,Autophagy HCS,NCF1 inh,Arbovirus anti,Insulin prom up,Redox H2O2 prof,Efa HMGR inh
Cc1c(Nc2cc(Cl)c3nonc3c2[N+](=O)[O-])c(=O)n(-c2ccccc2)n1C,+,-9,-32,0.23,1,2
CC1(C)CC(=O)c2cc(C(=O)N3CCN(CCO)CC3)c(=O)n(-c3ccc(Cl)cc3)c2C1,i,-10,12,0.31,0,11*
COC(=O)c1c(C)c2c(C)cc3ccccn3c-2c1C(=O)OC,i,6,2,-0.2,0,-7
COc1ccc(Cl)cc1NC(=O)CC(C)c1ccccc1 (centres undefined),i,-8,1,.,0,1
C(=N\Nc1nc(-c2ccccc2)cs1)/c1cccs1,i,-1,35*,-0.86,-2,-2
O=C(CNC(=S)N(CCCN1CCOCC1)Cc1cccs1)NC1CCCC1,i,35*,0,-0.58,-3,0
Cn1cc(Br)c(NS(=O)(=O)c2ccc(Cl)s2)n1,.,10,.,0.42,.,.
CCOC(=O)C1=C(CN2CCOCC2)NC(=O)NC1c1cc(C)ccc1C (centres undefined),i,4,-4,0.08,-1,2
O=C1CCCN1c1cc(Cl)ccc1Cl,i,-6,-3,1.1,2,-6
Cc1cc(C(=O)N/N=C/c2cc(N=Nc3ccccc3)ccc2O)n[nH]1,i,35*,-25,-0.13,0,-3
CCOC(=O)c1c(NC(=O)C2COc3ccccc3O2)sc2c1CCN(Cc1ccccc1)C2 (centres undefined),i,-5,11,-1.4,0,-2
Cc1ccc(C(=O)Nc2scc(-c3ccccc3)c2C(=O)O)o1,i,-13,62*,-0.36,0,2
CC(=O)OCC1O[C@@H](O[C@@H]2C[C@H]3C(C)(C)[C@H](OC(C)=O)CC[C@]3(C)[C@H]3CC[C@]45C[C@]4(CC[C@H]5[C@@H](C)C[C@@H](O)[C@H](O)C(C)(C)O)[C@@]32C)[C@H](O)[C@@H](O)[C@@H]1O (some centres undefined),i,-7,-37,-2.4,0,-2
COc1ccc(-n2nnc3c(SCC(=O)Nc4ccccc4F)ncnc32)cc1,i,0,-8,-0.45,6,0
Cc1ccc(-c2cc(C(F)F)n3ncc(C(=O)Nc4ccc(S(=O)(=O)Nc5ccccc5C)cc4)c3n2)cc1,i,-7,-2,.,2,10*
COc1ccc(C(O)c2nc3ccccc3n2C(C)C)cc1 (centres undefined),.,-19,.,0.11,.,.
Cc1c2c(nc3c(C)cccc13)OC(C)C2 (centres undefined),+,-1,-3,0.15,-2,-4
C=C(C)CNC(=S)N/N=C/c1c(F)cccc1F,i,-10,7,-0.16,-4,-8
CCOC(=O)C1CCN(C(=O)Nc2ccc(Cl)cc2Cl)CC1,i,-2,0,-0.03,0,1
O=C(NCCN1C(=O)CSC1=O)c1ccccc1,i,-17,-4,1.9,2,-7
COc1cccc(OCCn2cc(/C=N/NC(=O)c3ccncc3)c3ccccc32)c1,+,-31,9,-0.06,0,-3
COc1ccc(C(=O)/C=C/c2ccc(OC)c(Cn3nnc4ccccc43)c2)cc1,i,-12,37*,2.2,2,-2
COC(=O)c1ccc2c(=O)n(CC3CCCO3)c(SCC(=O)Nc3ccc(OC)cc3OC)nc2c1 (centres undefined),.,31*,.,-0.09,.,.
N#CCCCn1c(=O)oc2ccccc21,i,-9,0,-0.28,0,15*
CNS(=O)(=O)c1ccc2nc(NC(=O)c3ccc(N4C(=O)CCC4=O)cc3)sc2c1,i,-1,18,0.69,-1,10*
SMILES,Autophagy HCS,NCF1 inh,Arbovirus anti,Insulin prom up,Redox H2O2 prof,Efa HMGR inh
O=C(O)C1CCCCC1C(=O)Nc1nc(-c2ccc(Cl)s2)cs1 (centres undefined),i,-12,38*,0.5,-1,-7
CCC1CCCCN1S(=O)(=O)c1ccc(NC(=O)CSc2ncccc2C(=O)O)cc1 (centres undefined),+,0,5,0.62,-2,-5
O=C(CSc1nnc(-c2ccncc2)n1Cc1ccco1)Nc1nc(-c2ccccc2)cs1,+,13,-12,-0.38,0,-3
CC(C)Oc1ccc(/C=N/NC(=O)C(CSCc2ccccc2)NC(=O)c2ccc([N+](=O)[O-])cc2)cc1 (centres undefined),+,-9,-5,.,0,4
CCc1ccc(NC(=O)CSc2nc3cc(C(=O)OC)ccc3c(=O)n2Cc2ccco2)cc1,i,14,0,0.14,1,-6
CS(=O)(=O)N(CC(=O)N1CCN(c2ccccc2)CC1)c1cccc(Br)c1,i,35*,-2,-0.82,-3,-3
CCN(CC)CCNC(=O)C(=O)NCC1OCCN1C(=O)c1ccc2c(c1)OCO2 (centres undefined),i,1,5,-0.44,0,19*
CCOC(=O)N1CCN(C(=O)CSCC(=O)Nc2nc(-c3ccc(OC)cc3)cs2)CC1,i,-6,11,-0.42,3,1
CC1=CC(C)(C)N(C(=O)CN2C(=O)c3ccccc3C2=O)c2ccccc21,i,-6,-8,-0.26,-1,-11
COc1ccc(-c2nc(C)ncc2-c2csc(C)n2)c(O)c1,i,-8,9,-0.09,0,-1
Nc1c(C(=O)Nc2nc3ccccc3s2)sc2nc(-c3cccs3)ccc12,+,-58,-40,.,2,-4
O=C(O)CSc1nc(-c2ccc(Cl)cc2)nc2c1oc1ccccc12,i,-38,35*,0.01,0,-3
COc1cccc(O[C@@H]2O[C@@H]3COC(C)(C)O[C@H]3[C@H](O)[C@H]2NC(C)=O)c1,i,-11,0,.,1,10*
O=C1c2cccc3c(N4CCCCC4)ccc(c23)C(=O)N1CCO,+,-35,-12,0.45,0,0
C=CCOc1ccc(CNC(C)(C)CO)cc1OCC,i,-8,-1,.,-7,0
COc1ccccc1NC(=O)CN1CCC(n2c(C)nc3cc(F)ccc32)CC1,i,-27,33*,-2.3,0,-5
COc1ccc(OC)c(NC(=O)c2ccc3c(=O)n(CCc4ccccc4)c(=S)[nH]c3c2)c1,+,-13,-9,0.76,0,-4
COc1cccc(/C=N/Nc2ncnc(Cl)c2N)c1O,i,-14,-25,?,0,-10
Cc1nc(NC(C)C)c2cnn(CCc3ccccc3)c2n1,i,-12,3,-0.91,0,5
Cc1c2ccccc2nc2c(F)c(N(C)C)c(F)c(F)c12,+,18,-7,1.9,0,-8
CCCn1nc(-c2ccccc2)c2nc3ccccc3nc21,+,-1,4,2.9,-2,-4
O=C(NC1CCCCC1)c1cc(F)cc2c1OCOC2,.,-14,.,-0.26,.,.
O=C(OCCN1C(=O)c2ccccc2C1=O)c1cc(S(=O)(=O)N2CCOCC2)ccc1Cl,i,6,4,0.57,0,-4
CCN(CC)c1ccc(/C=C(/C#N)c2nc3ccccc3[nH]2)c(OC(C)C)c1,+,-43,-20,.,-3,0
Cc1cc(C)c2c(=O)n(CC(=O)Nc3ccc(Br)c(C)c3)sc2n1,.,15,.,-0.04,.,.
Cc1csc(NC(=O)CSc2nnc(-c3ccncc3)n2C)n1,i,41*,1,.,2,-3
